Experimental data as given in PubChem BioAssay.
Active and inactive are the calls of the source.

Experiments:
[1] = A549 cell viability effects, profiling panel, calcein-AM fluorescence, 48 h, basal (AID 1162); settings: higher = more signal
[2] = adipocyte viability effects, profiling panel, cell-based, 3T3-L1 adipocytes, calcein-AM fluorescence, 48 h, basal (AID 1163); settings: 3T3-L1 adipocytes viability, higher = more signal
[3] = HepG2 cell viability effects, profiling panel, calcein-AM fluorescence, 48 h, basal (AID 1164); settings: higher = more signal
[4] = MM1S cell viability effects, profiling panel, calcein-AM fluorescence, 48 h, basal (AID 1165); settings: higher = more signal;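 also: viability of MM1S multiple myeloma cells under basal unstimulated conditions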
[5] = basal RPMI8226 viability, no added stimulus, profiling panel, cell-based, calcein-AM fluorescence, 48 h, PK04 Diversity Set (AID 1166); settings: RPMI8226 myeloma viability, higher = more signal;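 also: cells grown under basal conditions without added stimulus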
[6] = basal HepG2 mitochondrial membrane potential changes, profiling panel, cell-based, JC-1 fluorescence, 24 h, 100 nL compound (AID 1167); settings: higher = more signal
[7] = basal 3T3-L1 adipocyte mitochondrial potential changes, profiling panel, cell-based, JC-1 fluorescence, 3T3-L1 adipocytes, 24 h, 100 nL compound (AID 1168); settings: JC-1 mitochondrial fluorescence, higher = more signal, called active from +8 up or from −8 down
[8] = basal RPMI8226 mitochondrial membrane potential changes, profiling panel, cell-based, JC-1 fluorescence, 24 h, 100 nL compound (AID 1169); settings: RPMI8226 myeloma, JC-1 mitochondrial potential fluorescence, higher = more signal
[9] = basal MM1S mitochondrial membrane potential changes, profiling panel, cell-based, JC-1 fluorescence, 24 h, 100 nL compound (AID 1170); settings: higher = more signal
[10] = A549 lung cancer cell viability effects, profiling panel, resazurin fluorescence, 24 h, PK04 Diversity Set (AID 1171); settings: higher = more signal, called active from +8 up or from −8 down
Also: test concentration not given here.

Structure (SMILES)	z-score [1]	z-score [2]	z-score [3]	z-score [4]	z-score [5]	z-score [6]	z-score [7]	z-score [8]	z-score [9]	z-score [10]
CC1=C[C@@]2(CO)C(=O)[C@]3(CO3)[C@@H]1[C@H]1[C@]2(C)C=C(CO)C(=O)[C@]12CO2	0.23	0.263	-0.164	-3.33	-0.753	-0.38	-0.311 (inactive)	0.249	-2.11	0.474 (inactive)
COC(=O)[C@@]1(Cc2ccc(OC)cc2)[C@H]2c3cc(C(=O)N(C)C)n(CCO)c3C[C@H]2CN1C(=O)c1ccccc1	-1.58	0.611	-0.516	-1.25	-0.755	-0.133	-1.36 (inactive)	-0.577	-0.327	-0.0699 (inactive)
CN1C(=O)C2C=CC(C(O)COCc3ccccc3)N(N(c3ccccc3)c3ccccc3)C2C1=O (stereo not given)	1.52	-1.5	0.688	-3.79	-3.67	0.0589	-1.12 (inactive)	-0.974	-1.34	0.419 (inactive)
COC(=O)Cn1c(C(=O)N(C)C)cc2c1C[C@H]1CN(C(=O)c3ccccc3)[C@@](Cc3ccc(F)cc3)(C(=O)OC)[C@@H]21	-0.0599	-1.23	0.0845	-1.38	-1.58	0.0394	-0.53 (inactive)	0.446	-0.148	-0.421 (inactive)
COC(=O)[C@@]1(Cc2ccc(OC)cc2)[C@H]2c3cc(C(=O)N4CCCC4)n(Cc4c(-c5ccccc5)noc4C)c3C[C@H]2CN1C(=O)c1ccccc1	-0.893	-0.451	-0.176	-2.72	-4.68	0.128	-0.732 (inactive)	-0.774	-1.52	0.356 (inactive)
C=CCC(OC(C)=O)[C@@H]1[C@@H](N(Cc2ccc(-c3ccccc3)cc2)C(=O)Cc2ccc(F)cc2)c2cc(OCCCO)ccc2N1C(=O)Cc1ccc(OC)cc1 (stereo not given in full)	0.178	0.0992	0.833	0.399	-0.279	1.69	-1.02 (inactive)	-0.112	-0.362	0.084 (inactive)
COc1cc2c(cc1O)C(C)N(Cc1ccc([N+](=O)[O-])o1)CC2 (stereo not given)	0.687	0.831	-0.963	-1.21	-0.867	-2.09	-0.741 (inactive)	0.105	-0.208	-0.0799 (inactive)
CC(C)N1C(=O)c2ccccc2[C@@H](C(=O)NC2CC2)[C@@H]1c1ccc(CO)cc1	0.798	0.774	0.476	-0.0123	0.282	0.507	0.319 (inactive)	0.108	0.0665	0.743 (inactive)
COC(=O)[C@@]1(Cc2ccc(F)cc2)[C@H]2c3cc(C(=O)N4CCCC4)n(CCN4CNCC4=O)c3C[C@H]2CN1C(=O)c1ccccc1	-0.0823	1.32	-0.403	-0.0244	-1.67	2.44	-0.933 (inactive)	-0.452	-1.23	0.415 (inactive)
NC(=O)NCC#Cc1ccc2c(c1)[C@]1(C(=O)N2)[C@H](C(=O)O)[C@H]2C(=O)O[C@H](c3ccccc3)[C@H](c3ccccc3)N2[C@@H]1c1ccc(OCCO)cc1	0.0179	0.359	-0.519	0.231	0.12	-2.3	-0.483 (inactive)	0.00293	0.12	0.721 (inactive)
O=C1O[C@@H](c2ccccc2)[C@@H](c2ccccc2)N2[C@@H](c3ccc(O)cc3)[C@]3(C(=O)Nc4ccc(C#CC5(O)CCCCCC5)cc43)[C@@H](C(=O)NC[C@H](O)c3ccccc3)[C@H]12	-0.0476	0.264	-0.181	-2.14	-1.31	-2.14	-1.16 (inactive)	-0.66	-0.279	0.119 (inactive)
COc1ccc([Si](C)(C)[C@@H]2[C@@H](CC(=O)N(CCO)Cc3ccccc3)O[C@]3(C(=O)N(Cc4cccc(N5C(=O)c6cccc7cccc5c67)c4)c4ccccc43)[C@H]2C)cc1	-1.32	1.43	-1.12	-1.48	-3.72	0.641	2.03 (inactive)	-1.02	-1.4	-0.999 (inactive)
Cc1ccc(S[C@]2(C(=O)NCC(F)(F)F)CC(=O)N(C3CCCCC3)[C@@H]2c2ccc(CO)cc2I)cc1	0.335	0.66	0.133	-2.65	-1.91	-0.807	-0.482 (inactive)	-0.445	0.176	0.741 (inactive)
COCCCNC(=O)[C@@]1(Cc2ccccc2CN=[N+]=[N-])N=C(c2ccc(OCCCO)cc2)O[C@H]1c1ccccc1	-1.15	0.759	-0.798	-2.93	-4.32	0.331	-0.00801 (inactive)	-1.25	-0.69	0.385 (inactive)
Cc1cc(C)c(C(O)C2C=CC3C(=O)N(c4ccccc4)C(=O)C3N2Nc2ccc(C(C)C)cc2)c(C)c1 (stereo not given)	-0.314	0.669	0.273	-0.0101	-0.792	-1.37	-1.13 (inactive)	-0.698	0.19	-1.72 (inactive)
